# Several values for one entry are separate records, joined by “and”; a condition that tells them apart may be missing. Equal entries are not always repeated. Results filed as inconclusive are left out. Where a call stands in place of a potency, no number is given. The source holds several records for some structures; these can differ, active in one and inactive in another. Activity calls are given as the source filed them. The call rests on the fitted dose curve; in most records, active means well fitted curve in the direction sought with a large enough effect in the repeat runs; inconclusive means weak or mixed curves; inactive means no such curve, though single readings can be large; an effect the other way counts as inactive or inconclusive.
# How the values were obtained:
# [1] = A CellTox Green Cytotoxicity Assay to monitor cytotoxicity in HEK293 cells - 40 hour (AID 1224871); further: nearly all actives have a fitted effect of over 45% in size
# How it was run: (§1)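 Dead-cell fluorescence measured kinetically: asymmetric cyanine dye, HEK293, 600 cells/well, 5 h settle, 23 nL cpd/DMSO, 37 C, reads 0–40 h every 8 h.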
# [2] = qHTS RealTime-Glo MT Cell Viability Assay in HEK293 cells - 16 hour (AID 1224872); further: nearly all actives have a fitted effect of over 50% in size; further: potency means the concentration at half of the fitted maximal effect
# How it was run: (§2)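 Luminescence generated by NanoLuc from substrate produced by living HEK293 cells served as the viability signal. Each value reflects the reading at its stated time point during continuous 40 h compound exposure at 37 C.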
# [3] = qHTS RealTime-Glo MT Cell Viability Assay in HepG2 cells - 8 hour (AID 1224873); further: nearly all actives have a fitted effect of over 55% in size
# How it was run: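 Real-time viability: cells seeded at 600 per well together with NanoLuc and cell-permeant prosubstrate, compounds added after 5 h incubation. Luminescence tracked at 0, 8, 16, 24, 32 and 40 h of exposure.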
# [4] = qHTS RealTime-Glo MT Cell Viability Assay in HEK293 cells - 40 hour (AID 1224874); settings: RealTime-Glo luminescence; max response: stronger effect = lower value; further: nearly all actives have a fitted effect of over 50% in size; further: potency means the concentration at half of the fitted maximal effect
# How it was run: (§3)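 600 HEK293 cells per well, dispensed already mixed with RealTime-Glo MT reagents. Compound dosing came 5 h later. The same wells were read for luminescence at 0, 8, 16, 24, 32 and 40 h of exposure at 37 C.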
# [5] = A CellTox Green Cytotoxicity Assay to monitor cytotoxicity in HEK293 cells - 24 hour (AID 1224875); further: series mostly up to about 77 µM; nearly all actives have a fitted effect of over 45% in size
# How it was run: as §1
# [6] = A CellTox Green Cytotoxicity Assay to monitor cytotoxicity in HepG2 cells - 16 hour (AID 1224876); further: nearly all actives have a fitted effect of over 45% in size
# How it was run: (§4)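 First, HepG2 cells (600/well) mixed with reagent were plated; second, after 5 h at 37 C they received compounds via pintool; third, fluorescence was measured at 0 h through 40 h at 8 h intervals.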
# [7] = qHTS RealTime-Glo MT Cell Viability Assay in HepG2 cells - 32 hour (AID 1224877); further: nearly all actives have a fitted effect of over 55% in size
# How it was run: (§5)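 Tox21 10K library screened in qHTS format on HepG2 cells carrying RealTime-Glo reagents. Compounds were added after a 5 h preincubation, and the luminescent signal from continuous culture was measured repeatedly during 40 h treatment.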
# [8] = A CellTox Green Cytotoxicity Assay to monitor cytotoxicity in HepG2 cells - 24 hour (AID 1224878); further: nearly all actives have a fitted effect of over 45% in size; further: potency means the concentration at half of the fitted maximal effect
# How it was run: as §4
# [9] = A CellTox Green Cytotoxicity Assay to monitor cytotoxicity in HepG2 cells - 40 hour (AID 1224879); further: nearly all actives have a fitted effect of over 40% in size; further: potency means the concentration at half of the fitted maximal effect
# How it was run: as §4
# [10] = qHTS RealTime-Glo MT Cell Viability Assay in HEK293 cells - 0 hour (AID 1224880)
# How it was run: as §3
# [11] = A CellTox Green Cytotoxicity Assay to monitor cytotoxicity in HEK293 cells - 32 hour (AID 1224881); further: nearly all actives have a fitted effect of over 40% in size
# How it was run: as §1
# [12] = A CellTox Green Cytotoxicity Assay to monitor cytotoxicity in HepG2 cells - 0 hour (AID 1224882); further: nearly all actives have a fitted effect of over 35% in size
# How it was run: as §4
# [13] = A CellTox Green Cytotoxicity Assay to monitor cytotoxicity in HepG2 cells - 32 hour (AID 1224883); further: nearly all actives have a fitted effect of over 50% in size; further: potency means the concentration at half of the fitted maximal effect
# How it was run: as §4
# [14] = A CellTox Green Cytotoxicity Assay to monitor cytotoxicity in HEK293 cells - 8 hour (AID 1224884); further: nearly all actives have a fitted effect of over 35% in size
# How it was run: as §1
# [15] = qHTS RealTime-Glo MT Cell Viability Assay in HepG2 cells - 16 hour (AID 1224885); further: nearly all actives have a fitted effect of over 50% in size
# How it was run: as §5
# [16] = qHTS RealTime-Glo MT Cell Viability Assay in HEK293 cells - 24 hour (AID 1224886); further: nearly all actives have a fitted effect of over 50% in size; further: potency means the concentration at half of the fitted maximal effect
# How it was run: as §2
# [17] = qHTS RealTime-Glo MT Cell Viability Assay in HEK293 cells - 8 hour (AID 1224887); further: nearly all actives have a fitted effect of over 50% in size; further: potency means the concentration at half of the fitted maximal effect
# How it was run: as §3
# [18] = A CellTox Green Cytotoxicity Assay to monitor cytotoxicity in HEK293 cells - 16 hour (AID 1224888); further: nearly all actives have a fitted effect of over 35% in size
# How it was run: as §1
# [19] = qHTS RealTime-Glo MT Cell Viability Assay in HepG2 cells - 0 hour (AID 1224889); further: nearly all actives have a fitted effect of over 50% in size; further: potency means the concentration at half of the fitted maximal effect
# How it was run: as §5
SMILES,Potency [1],Potency [2],Potency [3],max response [4],Potency [5],Potency [6],Potency [7],Potency [8],Potency [9],Potency [10],Potency [11],Potency [12],Potency [13],Potency [14],Potency [15],Potency [16],Potency [17],Potency [18],Potency [19],Potency [4]
CCCCCC/C=C/CCCCCCCC(=O)O,inactive,inactive,inactive,2.68% (inactive) and -1.87% (inactive),inactive,inactive,inactive,inactive,inactive,inactive,inactive,inactive,inactive,inactive,inactive,inactive,inactive,inactive,,
CC(C)Cc1ccccc1,,inactive,inactive,14.2% (inactive) and -0.413% (inactive),inactive,inactive,inactive,inactive,inactive,inactive,inactive,inactive,inactive,inactive,inactive,inactive,inactive,inactive,inactive,
CC(C)n1c(/C=C/[C@@H](O)C[C@@H](O)CC(=O)O)c(-c2ccc(F)cc2)c2ccccc21,inactive,inactive,inactive,-22.2% (inactive) and 0.258% (inactive),inactive,inactive,inactive,6.17 µM (active) and 10.7 µM (active),4.36 µM (active) and 9.52 µM (active),inactive,inactive,,4.36 µM (active) and 9.52 µM (active),inactive,inactive,inactive,inactive,inactive,inactive,
CS(=O)(=O)c1ccc([C@@H](O)[C@@H](CO)NC(=O)C(Cl)Cl)cc1,inactive,inactive,inactive,13.1% (inactive) and 7.93% (inactive),inactive,inactive,inactive,inactive,inactive,inactive,inactive,inactive,inactive,inactive,inactive,inactive,inactive,inactive,inactive,
CN(C)c1ccc(C(=N)c2ccc(N(C)C)cc2)cc1,,5.43 µM (active),,,inactive,inactive,,inactive,4.31 µM (active) and 18.8 µM (active),inactive,inactive,inactive,4.84 µM (active) and 18.8 µM (active),inactive,,3.42 µM (active) and 4.2 µM (active),inactive,inactive,,2.42 µM (active) and 2.97 µM (active)
Cc1cc(O)cc(C)c1Cl,inactive,inactive,inactive,-8.32% (inactive) and -0.996% (inactive),inactive,inactive,inactive,inactive,inactive,inactive,inactive,,inactive,inactive,inactive,inactive,inactive,inactive,inactive,
OC[C@@H](O)[C@@H](O)[C@H](O)[C@@H](O)CO,,inactive,inactive,-13% (inactive) and 0.936% (inactive),inactive,,inactive,inactive,inactive,inactive,inactive,inactive,inactive,inactive,inactive,inactive,inactive,inactive,,
CCCCC(CC)C(=O)OCCOCCOCCOC(=O)C(CC)CCCC (stereo not drawn),inactive,,inactive,-28.2% (inactive),inactive,inactive,inactive,inactive,inactive,inactive,inactive,inactive,inactive,inactive,inactive,,inactive,inactive,inactive,
CC1COc2ccccc2N1C(=O)C(Cl)Cl (stereo not drawn),inactive,inactive,inactive,-21% (inactive),inactive,inactive,inactive,inactive,inactive,inactive,inactive,,inactive,inactive,inactive,inactive,inactive,inactive,inactive,
CC(=O)[C@@]1(O)CC[C@H]2[C@@H]3CCC4=CC(=O)CC[C@]4(C)[C@H]3CC[C@@]21C,,inactive,inactive,,inactive,,inactive,inactive,inactive,inactive,inactive,inactive,inactive,inactive,inactive,inactive,inactive,inactive,6.16 µM (active) and 8.49 µM (active),
O=C1CCCCC1,inactive,inactive,inactive,4.63% (inactive) and 22.1% (inactive),inactive,inactive,inactive,inactive,inactive,inactive,inactive,,inactive,inactive,inactive,inactive,inactive,inactive,inactive,
Oc1ccc2ccccc2c1N=Nc1ccccc1,inactive,inactive,inactive,32.3% (inactive),inactive,,inactive,inactive,inactive,inactive,inactive,inactive,inactive,inactive,inactive,inactive,,inactive,,
C=C1CC[C@H](O)CC1=C/C=C1\CCC[C@]2(C)[C@@H]([C@H](C)/C=C/[C@H](C)C(C)C)CC[C@@H]12,,43.6 µM (active),inactive,,inactive,inactive,inactive,inactive,inactive,inactive,inactive,,inactive,inactive,inactive,43.6 µM (active),,inactive,inactive,48.5 µM (active) and 49 µM (active)
Cc1ccc(C(=O)O)o1,,inactive,inactive,2.67% (inactive) and -10.1% (inactive),inactive,,inactive,inactive,inactive,inactive,inactive,inactive,inactive,inactive,inactive,inactive,inactive,inactive,inactive,
Cc1ccc(N)c(S(=O)(=O)O)c1,,inactive,inactive,-4.11% (inactive) and 2.65% (inactive),inactive,,inactive,inactive,inactive,inactive,inactive,inactive,inactive,inactive,inactive,inactive,inactive,inactive,,
CCCCOCCO,,inactive,inactive,3.58% (inactive) and 5.47% (inactive),inactive,inactive,inactive,inactive,inactive,inactive,inactive,,inactive,inactive,inactive,inactive,inactive,inactive,inactive,
CCCCCCOC(C)=O,inactive,inactive,inactive,0.539% (inactive) and -29.1% (inactive),inactive,,inactive,inactive,inactive,inactive,inactive,,inactive,inactive,inactive,inactive,inactive,inactive,,
COC(=O)Nc1nc2ccc(Sc3ccccc3)cc2[nH]1,,1.38 µM (active) and 1.9 µM (active),inactive,,inactive,inactive,inactive,inactive and 10.7 µM (active),1.55 µM (active) and 848 nM (active),inactive,inactive,inactive,2.19 µM (active) and 952 nM (active),inactive,inactive,871 nM (active) and 952 nM (active),1.74 µM (active) and 2.13 µM (active),inactive,inactive,616 nM (active) and 848 nM (active)
CN(C)c1cccc(O)c1,inactive,inactive,inactive,-0.0652% (inactive) and -21.5% (inactive),inactive,inactive,inactive,inactive,inactive,inactive,inactive,,inactive,inactive,inactive,inactive,inactive,inactive,,
C=C(C)C(=O)OCCCCCC,,inactive,inactive,7.72% (inactive) and -0.816% (inactive),inactive,inactive,inactive,inactive,inactive,inactive,inactive,inactive,inactive,inactive,inactive,inactive,inactive,inactive,inactive,
CCCCC(CC)COC(C)=O (stereo not drawn),inactive,inactive,inactive,1.23% (inactive) and 1.38% (inactive),inactive,inactive,inactive,inactive,inactive,inactive,inactive,inactive,inactive,inactive,inactive,inactive,inactive,inactive,inactive,
COCC(C)O (stereo not drawn),inactive,inactive,inactive,-1.03% (inactive) and -1.56% (inactive),inactive,inactive,inactive,inactive,inactive,inactive,inactive,inactive,inactive,inactive,inactive,inactive,inactive,inactive,,

# Source: PubChem BioAssay (Tox21)
